Where a name gives a salt, the structure may show the parent alone. ± gives the standard error. The whole screen tested about 1,300 compounds, of which about 130 (10%) showed an effect of 50% or more. This is one part of a sample in which strong results are shown more often than they occur.
Tested on: Trichoderma virens ATCC 9645
Assay: growth yield (OD600) with compound + IPBC relative to untreated control; higher = less growth inhibition
Conditions: compound concentration: 100 uM, IPBC concentration: 200 ng/ml
Method in brief: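 For each 96-well plate, 100 μl aliquots were prepared with Trichoderma virens ATCC 9645 spores suspended at 15,000 spores ml^−1 in potato dextrose broth. The spores had been harvested from potato dextrose agar plates after 7 days. Library compounds were present at 100 μM final, some wells also receiving a biocide at 200 ng ml^−1, and plates were grown at 30 °C with OD600 read on a BioTek EL800 at 40 h and 72 h. Reported growth, relative to the control lacking both agents, is the mean of duplicate screens.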

Structure (SMILES) | growth yield (40 h) | growth yield (72 h)
NC(=O)NC1NC(=O)NC1=O (configuration not stated) [Allantoin] + CCCCNC(=O)OCC#CI [3-iodo-2-propynyl butylcarbamate (IPBC)] | 83.71 ± 0.48% | 89.2 ± 2.2%
CSc1ccc2c(c1)C(N1CCN(C)CC1)Cc1ccccc1S2 (configuration not stated) [Methiothepin maleate] + CCCCNC(=O)OCC#CI [3-iodo-2-propynyl butylcarbamate (IPBC)] | 2.06 ± 0.16% | 1.78 ± 0.1%
O=c1[nH]c(=O)n([C@H]2C[C@H](O)[C@@H](CO)O2)cc1F [Floxuridine] + CCCCNC(=O)OCC#CI [3-iodo-2-propynyl butylcarbamate (IPBC)] | 4.45% | 19.1 ± 2.3%
CC(=O)c1ccc2c(c1)N(CCCN1CCC(CCO)CC1)c1ccccc1S2 [Piperacetazine] + CCCCNC(=O)OCC#CI [3-iodo-2-propynyl butylcarbamate (IPBC)] | 55% | 94.8%
CN(C)C(=N)NC(=N)N [Metformin hydrochloride] + CCCCNC(=O)OCC#CI [3-iodo-2-propynyl butylcarbamate (IPBC)] | 85.9 ± 4.9% | 88 ± 2.2%
O=C1C(CC[S+]([O-])c2ccccc2)C(=O)N(c2ccccc2)N1c1ccccc1 (configuration not stated) [Sulfinpyrazone] + CCCCNC(=O)OCC#CI [3-iodo-2-propynyl butylcarbamate (IPBC)] | 106 ± 9.2% | 105 ± 2.4%
CCN(CC)C(C)C(=O)c1ccccc1 (configuration not stated) [Amfepramone hydrochloride] + CCCCNC(=O)OCC#CI [3-iodo-2-propynyl butylcarbamate (IPBC)] | 102 ± 15% | 102 ± 9.3%
C[C@H](O)C(=O)Nc1c(I)c(C(=O)NC(CO)CO)c(I)c(C(=O)NC(CO)CO)c1I [Iopamidol] + CCCCNC(=O)OCC#CI [3-iodo-2-propynyl butylcarbamate (IPBC)] | 101 ± 5.7% | 101 ± 3.8%
COc1cccc2c1C(=O)c1c(O)c3c(c(O)c1C2=O)C[C@@](O)(C(C)=O)C[C@@H]3O[C@H]1C[C@H](N)[C@H](O)[C@H](C)O1 [Daunorubicin hydrochloride] + CCCCNC(=O)OCC#CI [3-iodo-2-propynyl butylcarbamate (IPBC)] | 9.21 ± 1.6% | 44.7 ± 1.3%
CC[C@H]1OC(=O)C[C@@H](O)[C@H](C)[C@@H](O[C@@H]2O[C@H](C)[C@@H](O[C@H]3C[C@@](C)(O)[C@@H](O)[C@H](C)O3)[C@H](N(C)C)[C@H]2O)[C@@H](CC=O)C[C@@H](C)C(=O)/C=C/C(C)=C/[C@@H]1CO[C@@H]1O[C@H](C)[C@@H](O)[C@@H](OC)[C@H]1OC [Tylosin] + CCCCNC(=O)OCC#CI [3-iodo-2-propynyl butylcarbamate (IPBC)] | 95.3 ± 7.9% | 95.1 ± 3%
CC(C)(Oc1ccc(C2CC2(Cl)Cl)cc1)C(=O)O (configuration not stated) [Ciprofibrate] + CCCCNC(=O)OCC#CI [3-iodo-2-propynyl butylcarbamate (IPBC)] | 78.9 ± 3.6% | 82.2 ± 1.7%
NS(=O)(=O)c1cc2c(cc1Cl)N=CNS2(=O)=O [Chlorothiazide] + CCCCNC(=O)OCC#CI [3-iodo-2-propynyl butylcarbamate (IPBC)] | 102.6 ± 0.32% | 106 ± 2.8%
Cc1ccc(/C(=C\CN2CCCC2)c2ccccn2)cc1 [Triprolidine hydrochloride] + CCCCNC(=O)OCC#CI [3-iodo-2-propynyl butylcarbamate (IPBC)] | 96.1 ± 6.5% | 100 ± 1.6%
CC(=O)OCC1=C(C(=O)O)N2C(=O)[C@@H](N)[C@H]2SC1 [Cephalosporanic acid, 7-amino] + CCCCNC(=O)OCC#CI [3-iodo-2-propynyl butylcarbamate (IPBC)] | 85.1 ± 3.8% | 94.6 ± 3.1%
COc1cccc2c1C(=O)c1c(O)c3c(c(O)c1C2=O)C[C@@](O)(C(=O)CO)C[C@@H]3O[C@H]1C[C@H](N)[C@H](O)[C@H](C)O1 [Doxorubicin hydrochloride] + CCCCNC(=O)OCC#CI [3-iodo-2-propynyl butylcarbamate (IPBC)] | 8.1 ± 1.1% | 34.8 ± 20%
C[C@]12CC[C@H](O)C[C@H]1CC[C@@H]1[C@@H]2CC[C@]2(C)[C@@H](C3=CC(=O)OC3)CC[C@]12O [Digitoxigenin] + CCCCNC(=O)OCC#CI [3-iodo-2-propynyl butylcarbamate (IPBC)] | 79.58 ± 0.48% | 87.36 ± 0.52%
O=c1[nH]cc(F)c(=O)[nH]1 [5-fluorouracil] + CCCCNC(=O)OCC#CI [3-iodo-2-propynyl butylcarbamate (IPBC)] | 36.9% | 58.1 ± 1.3%
CC(CN(C)C)CN1c2ccccc2CCc2ccccc21 (configuration not stated) [Trimipramine maleate salt] + CCCCNC(=O)OCC#CI [3-iodo-2-propynyl butylcarbamate (IPBC)] | 75.1 ± 0.79% | 93.97 ± 0.84%
CN(C)CCCN1c2ccccc2CCc2ccccc21 [Imipramine hydrochloride] + CCCCNC(=O)OCC#CI [3-iodo-2-propynyl butylcarbamate (IPBC)] | 81 ± 1.9% | 96.28 ± 0.21%
CC(C)NC[C@@H](O)COc1ccc(CC(N)=O)cc1 [(R)-(+)-Atenolol] + CCCCNC(=O)OCC#CI [3-iodo-2-propynyl butylcarbamate (IPBC)] | 101 ± 2.1% | 98.48 ± 0.52%
O=C1OCCN1/N=C/c1ccc([N+](=O)[O-])o1 [Furazolidone] + CCCCNC(=O)OCC#CI [3-iodo-2-propynyl butylcarbamate (IPBC)] | 76.2 ± 8.6% | 88.9 ± 5.2%
CC(=O)c1ccc2c(c1)N(CCCN(C)C)c1ccccc1S2 [Acetopromazine maleate salt] + CCCCNC(=O)OCC#CI [3-iodo-2-propynyl butylcarbamate (IPBC)] | 70.84 ± 0.32% | 91.6 ± 0.94%
CN1CCC(=C2c3ccccc3Sc3ccccc32)CC1 [Pimethixene maleate] + CCCCNC(=O)OCC#CI [3-iodo-2-propynyl butylcarbamate (IPBC)] | 56.1 ± 1.4% | 88 ± 2%
COc1ccc(C(=O)NCc2cccnc2)cc1C(=O)NCc1cccnc1 [Picotamide monohydrate] + CCCCNC(=O)OCC#CI [3-iodo-2-propynyl butylcarbamate (IPBC)] | 91.2 ± 5.1% | 97 ± 3.9%
Nc1nc2ccc(OC(F)(F)F)cc2s1 [Riluzole hydrochloride] + CCCCNC(=O)OCC#CI [3-iodo-2-propynyl butylcarbamate (IPBC)] | 27.3 ± 2.2% | 49.3 ± 1.9%
COC[C@@H](NC(C)=O)C(=O)NCc1ccccc1 [Lacosamide] + CCCCNC(=O)OCC#CI [3-iodo-2-propynyl butylcarbamate (IPBC)] | 85.6 ± 1.4% | 93.66 ± 0.73%

Structure (SMILES) | growth yield (40 h) | growth yield (72 h)
CC(C(=O)O)c1ccc(N2Cc3ccccc3C2=O)cc1 (configuration not stated) [Indoprofen] + CCCCNC(=O)OCC#CI [3-iodo-2-propynyl butylcarbamate (IPBC)] | 88.8 ± 11% | 91.2 ± 7.3%
CCOc1ccc(Cc2nccc3cc(OCC)c(OCC)cc23)cc1OCC [Ethaverine hydrochloride] + CCCCNC(=O)OCC#CI [3-iodo-2-propynyl butylcarbamate (IPBC)] | 55 ± 2.2% | 82.3 ± 2.2%
OCCN1CCN(CCCN2c3ccccc3Sc3ccc(C(F)(F)F)cc32)CC1 [Fluphenazine dihydrochloride] + CCCCNC(=O)OCC#CI [3-iodo-2-propynyl butylcarbamate (IPBC)] | 2.86% | 2.31 ± 0.21%
OC(CCCN1CCCCC1)(c1ccccc1)c1ccccc1 [Diphenidol hydrochloride] + CCCCNC(=O)OCC#CI [3-iodo-2-propynyl butylcarbamate (IPBC)] | 89.4 ± 2.4% | 96.7 ± 3.4%
CC(C)OC(=O)C(C)(C)Oc1ccc(C(=O)c2ccc(Cl)cc2)cc1 [Fenofibrate] + CCCCNC(=O)OCC#CI [3-iodo-2-propynyl butylcarbamate (IPBC)] | 65.4 ± 1.3% | 76.3 ± 1.9%
CC(=O)N[C@@H](CC(=O)N[C@@H](CCC(=O)O)C(=O)O)C(=O)O [Spaglumic acid] + CCCCNC(=O)OCC#CI [3-iodo-2-propynyl butylcarbamate (IPBC)] | 95.6 ± 7.3% | 95.1 ± 7%
Nc1cc(C(Cl)=C(Cl)Cl)c(S(N)(=O)=O)cc1S(N)(=O)=O [Clorsulon] + CCCCNC(=O)OCC#CI [3-iodo-2-propynyl butylcarbamate (IPBC)] | 86.4 ± 2.2% | 90.8 ± 3.1%
CO[C@@H]1[C@@H](O[C@@H]2O[C@H](C)[C@@H](O[C@H]3C[C@@](C)(O)[C@@H](OC(=O)CC(C)C)[C@H](C)O3)[C@H](N(C)C)[C@H]2O)[C@@H](CC=O)C[C@@H](C)[C@@H](O)/C=C/C=C/C[C@@H](C)OC(=O)C[C@H]1OC(C)=O [Josamycin] + CCCCNC(=O)OCC#CI [3-iodo-2-propynyl butylcarbamate (IPBC)] | 100 ± 4.5% | 103 ± 3.5%
O=C(NCCNCC(O)COc1ccc(O)cc1)N1CCOCC1 (configuration not stated) [Xamoterol hemifumarate] + CCCCNC(=O)OCC#CI [3-iodo-2-propynyl butylcarbamate (IPBC)] | 92.4 ± 1.6% | 94.39 ± 0.63%
CN1CCOC(c2ccccc2)c2ccccc2C1 (configuration not stated) [Nefopam hydrochloride] + CCCCNC(=O)OCC#CI [3-iodo-2-propynyl butylcarbamate (IPBC)] | 83.4 ± 1.1% | 93.1 ± 1.1%
Nc1nc(=O)[nH]cc1F [Flucytosine] + CCCCNC(=O)OCC#CI [3-iodo-2-propynyl butylcarbamate (IPBC)] | 88.5 ± 2.1% | 90.4 ± 0.63%
CN1CCN2c3ccccc3Cc3ccccc3C2C1 (configuration not stated) [Mianserine hydrochloride] + CCCCNC(=O)OCC#CI [3-iodo-2-propynyl butylcarbamate (IPBC)] | 82.6 ± 1.3% | 94.1 ± 1.8%
Cc1ccc(C(=O)c2ccc(CC(=O)O)n2C)cc1 [Tolmetin sodium salt dihydrate] + CCCCNC(=O)OCC#CI [3-iodo-2-propynyl butylcarbamate (IPBC)] | 77.8 ± 4.8% | 83.9 ± 2.3%
Cc1cccc(C)c1NC(=O)C1CCCCN1C (configuration not stated) [Mepivacaine hydrochloride] + CCCCNC(=O)OCC#CI [3-iodo-2-propynyl butylcarbamate (IPBC)] | 91.3 ± 3.3% | 96.3 ± 4%
CNCCCN1c2ccccc2CCc2ccccc21 [Desipramine hydrochloride] + CCCCNC(=O)OCC#CI [3-iodo-2-propynyl butylcarbamate (IPBC)] | 70.4 ± 1.4% | 93.5 ± 3.4%
COc1cccc2c1C(=O)c1c(O)c3c(c(O)c1C2=O)C[C@@](O)(C(=O)CO)C[C@@H]3O[C@H]1C[C@H](N)[C@@H](O)[C@H](C)O1 [Epirubicin hydrochloride] + CCCCNC(=O)OCC#CI [3-iodo-2-propynyl butylcarbamate (IPBC)] | 42.7 ± 0.48% | 95.33 ± 0.32%
O=c1[nH]c(=O)n([C@H]2C[C@H](O)[C@@H](CO)O2)cc1I [Idoxuridine] + CCCCNC(=O)OCC#CI [3-iodo-2-propynyl butylcarbamate (IPBC)] | 87.8 ± 2.1% | 89.04 ± 0.52%
CN1CCN(CCCN2c3ccccc3Sc3ccc(C(F)(F)F)cc32)CC1 [Trifluoperazine dihydrochloride] + CCCCNC(=O)OCC#CI [3-iodo-2-propynyl butylcarbamate (IPBC)] | 4.45 ± 0.95% | 3.46 ± 0.1%
CN(C)CCCN1c2ccccc2Sc2ccc(C(F)(F)F)cc21 [Triflupromazine hydrochloride] + CCCCNC(=O)OCC#CI [3-iodo-2-propynyl butylcarbamate (IPBC)] | 46.4 ± 2.9% | 81.3 ± 4.3%
CCCCC[C@H](O)/C=C/[C@@H]1[C@@H](C/C=C\CCCC(=O)O)[C@@H](O)C[C@H]1O [Dinoprost trometamol] + CCCCNC(=O)OCC#CI [3-iodo-2-propynyl butylcarbamate (IPBC)] | 83.1 ± 1.1% | 94.08 ± 0.52%
CC1(C)O[C@@H]2[C@@H](CO[C@@]3(COS(N)(=O)=O)OC(C)(C)O[C@@H]23)O1 [Topiramate] + CCCCNC(=O)OCC#CI [3-iodo-2-propynyl butylcarbamate (IPBC)] | 89 ± 5.1% | 93.1 ± 5.9%
CCOc1ccc2nc(S(N)(=O)=O)sc2c1 [Ethoxzolamide] + CCCCNC(=O)OCC#CI [3-iodo-2-propynyl butylcarbamate (IPBC)] | 90.2% | 92.2 ± 3.9%
O=c1[nH]c(=O)n([C@H]2C[C@H](O)[C@@H](CO)O2)cc1C(F)(F)F [Trifluridine] + CCCCNC(=O)OCC#CI [3-iodo-2-propynyl butylcarbamate (IPBC)] | 90.4 ± 6.2% | 92.7 ± 4%
CN(C)CCCN1c2ccccc2Sc2ccccc21 [Promazine hydrochloride] + CCCCNC(=O)OCC#CI [3-iodo-2-propynyl butylcarbamate (IPBC)] | 71.95 ± 0.16% | 90.8 ± 3.8%
N=C(N)NCCN1CCCCCCC1 [Guanethidine sulfate] + CCCCNC(=O)OCC#CI [3-iodo-2-propynyl butylcarbamate (IPBC)] | 81.3 ± 4.1% | 90.2 ± 4.4%

— the supplement of paper PMC8007513
